In general, inhibition refers to the relative decrease from the control value, in per cent.

Here are results for 20 compounds from ChEMBL document CHEMBL1961873, “Compounds: GSK PKIS; Assays: Nanosyn kinase panel” (2012).

The target in experiment [1] is Death-associated protein kinase 1 (Homo sapiens) (UniProt P53355). To be noted: at 1 µM.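 Also: each value is a mean inhibition figure.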
The target of experiment [2] is T1, Serine/threonine-protein kinase DCLK2 (Homo sapiens) (UniProt Q8N568).
T1 sequence (whole entry): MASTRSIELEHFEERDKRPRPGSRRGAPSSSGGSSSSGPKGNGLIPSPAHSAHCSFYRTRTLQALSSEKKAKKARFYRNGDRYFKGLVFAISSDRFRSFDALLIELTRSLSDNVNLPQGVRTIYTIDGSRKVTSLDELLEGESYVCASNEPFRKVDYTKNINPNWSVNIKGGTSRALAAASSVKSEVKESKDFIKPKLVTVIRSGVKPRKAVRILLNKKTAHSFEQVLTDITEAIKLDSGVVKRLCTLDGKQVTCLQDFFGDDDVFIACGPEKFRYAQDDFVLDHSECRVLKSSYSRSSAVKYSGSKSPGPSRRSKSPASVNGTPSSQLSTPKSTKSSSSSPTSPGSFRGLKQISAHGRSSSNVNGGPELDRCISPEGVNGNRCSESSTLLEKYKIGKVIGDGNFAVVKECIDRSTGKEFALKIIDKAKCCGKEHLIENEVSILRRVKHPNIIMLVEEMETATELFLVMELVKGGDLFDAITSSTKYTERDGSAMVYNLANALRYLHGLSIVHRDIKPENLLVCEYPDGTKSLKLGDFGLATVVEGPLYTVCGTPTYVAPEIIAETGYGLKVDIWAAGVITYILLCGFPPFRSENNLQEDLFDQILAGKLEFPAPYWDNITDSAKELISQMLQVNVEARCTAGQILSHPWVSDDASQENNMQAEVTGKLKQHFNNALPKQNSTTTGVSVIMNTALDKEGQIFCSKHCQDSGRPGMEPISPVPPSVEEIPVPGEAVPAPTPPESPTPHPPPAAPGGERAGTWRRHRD
To be noted: at 0.1 µM.

The target in experiment [3] is T1, Serine/threonine-protein kinase DCLK2 (Homo sapiens). The following applies: at 1 µM.
In experiment [4] the target is MAP kinase-activated protein kinase 2 (Homo sapiens) (UniProt P49137). The following applies: at 0.1 µM.
Chain of MAP kinase-activated protein kinase 2 (Homo sapiens) (P49137 whole entry, looked up): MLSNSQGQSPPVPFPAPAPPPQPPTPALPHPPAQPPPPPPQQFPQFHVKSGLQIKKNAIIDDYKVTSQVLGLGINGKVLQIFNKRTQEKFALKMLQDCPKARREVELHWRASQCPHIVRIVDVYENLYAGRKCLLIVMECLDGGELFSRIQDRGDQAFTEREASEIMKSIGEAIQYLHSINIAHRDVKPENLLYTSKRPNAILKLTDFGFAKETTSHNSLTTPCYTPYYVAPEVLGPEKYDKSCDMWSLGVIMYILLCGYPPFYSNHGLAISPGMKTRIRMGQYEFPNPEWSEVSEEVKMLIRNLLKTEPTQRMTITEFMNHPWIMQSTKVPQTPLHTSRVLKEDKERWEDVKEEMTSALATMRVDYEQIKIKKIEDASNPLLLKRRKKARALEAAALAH
Experiment [5] shares this target. The following applies: at 1 µM.
Experiment [6] concerns the target MAP kinase-activated protein kinase 3 (Homo sapiens) (UniProt Q16644). The following applies: at 0.1 µM.
Experiment [7] shares this target. To be noted: at 1 µM.
Experiment [8] concerns the target Serine/threonine-protein kinase MARK1 (Homo sapiens) (UniProt Q9P0L2). The following applies: at 0.1 µM.
For experiment [9] the target is unchanged. To be noted: at 1 µM.
Experiment [10] concerns the target MAP/microtubule affinity-regulating kinase 3 (Homo sapiens) (UniProt P27448). To be noted: at 0.1 µM.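 Also: mean percent inhibition of MARK3 kinase activity, measured within the GSK PKIS screening panel.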

Chain of Death-associated protein kinase 1 (Homo sapiens) (P53355 whole entry, looked up): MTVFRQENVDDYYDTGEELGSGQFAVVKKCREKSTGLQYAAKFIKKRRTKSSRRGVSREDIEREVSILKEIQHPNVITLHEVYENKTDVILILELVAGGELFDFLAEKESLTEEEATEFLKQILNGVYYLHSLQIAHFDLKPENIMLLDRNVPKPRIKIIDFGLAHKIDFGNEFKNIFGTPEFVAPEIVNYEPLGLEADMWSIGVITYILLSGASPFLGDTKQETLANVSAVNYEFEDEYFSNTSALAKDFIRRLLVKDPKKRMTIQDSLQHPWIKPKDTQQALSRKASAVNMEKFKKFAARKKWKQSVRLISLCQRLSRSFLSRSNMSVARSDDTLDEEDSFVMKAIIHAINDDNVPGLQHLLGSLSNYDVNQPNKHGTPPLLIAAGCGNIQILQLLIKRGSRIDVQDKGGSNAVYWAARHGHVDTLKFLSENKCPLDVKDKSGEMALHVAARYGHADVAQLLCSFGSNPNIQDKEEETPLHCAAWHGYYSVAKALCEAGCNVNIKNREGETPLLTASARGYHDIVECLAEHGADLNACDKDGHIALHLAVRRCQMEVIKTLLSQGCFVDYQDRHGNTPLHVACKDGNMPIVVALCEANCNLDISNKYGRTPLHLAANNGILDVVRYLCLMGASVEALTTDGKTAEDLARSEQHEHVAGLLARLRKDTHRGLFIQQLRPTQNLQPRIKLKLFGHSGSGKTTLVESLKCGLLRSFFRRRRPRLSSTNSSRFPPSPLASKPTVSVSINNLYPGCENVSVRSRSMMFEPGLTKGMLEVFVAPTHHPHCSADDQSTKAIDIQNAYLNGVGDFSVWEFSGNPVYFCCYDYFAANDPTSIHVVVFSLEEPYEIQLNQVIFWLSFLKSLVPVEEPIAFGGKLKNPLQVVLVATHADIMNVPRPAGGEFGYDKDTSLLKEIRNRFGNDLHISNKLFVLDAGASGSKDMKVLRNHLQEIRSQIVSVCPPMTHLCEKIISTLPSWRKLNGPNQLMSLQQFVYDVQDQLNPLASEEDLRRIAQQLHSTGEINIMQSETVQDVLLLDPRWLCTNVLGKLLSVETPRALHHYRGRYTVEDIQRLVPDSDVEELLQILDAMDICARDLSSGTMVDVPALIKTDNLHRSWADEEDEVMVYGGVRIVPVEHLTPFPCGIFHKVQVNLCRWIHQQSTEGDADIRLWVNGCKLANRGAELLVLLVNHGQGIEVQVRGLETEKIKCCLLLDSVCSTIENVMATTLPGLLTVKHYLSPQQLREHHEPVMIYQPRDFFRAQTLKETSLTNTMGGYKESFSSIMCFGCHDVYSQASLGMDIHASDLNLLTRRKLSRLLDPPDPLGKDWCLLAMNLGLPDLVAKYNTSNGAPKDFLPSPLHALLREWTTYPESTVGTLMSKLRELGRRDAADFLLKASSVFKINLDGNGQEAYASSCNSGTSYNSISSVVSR
Chain of MAP kinase-activated protein kinase 3 (Homo sapiens) (Q16644 whole entry, looked up): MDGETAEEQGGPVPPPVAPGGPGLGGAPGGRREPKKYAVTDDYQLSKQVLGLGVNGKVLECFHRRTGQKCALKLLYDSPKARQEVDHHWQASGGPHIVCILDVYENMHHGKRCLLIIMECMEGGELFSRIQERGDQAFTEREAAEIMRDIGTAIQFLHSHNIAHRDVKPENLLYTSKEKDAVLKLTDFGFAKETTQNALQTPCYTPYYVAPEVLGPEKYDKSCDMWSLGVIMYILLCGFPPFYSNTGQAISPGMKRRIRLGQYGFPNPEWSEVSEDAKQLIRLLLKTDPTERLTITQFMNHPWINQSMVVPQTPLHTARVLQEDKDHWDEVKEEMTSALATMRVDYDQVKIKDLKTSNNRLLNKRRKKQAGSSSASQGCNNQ
Chain of Serine/threonine-protein kinase MARK1 (Homo sapiens) (Q9P0L2 whole entry, looked up): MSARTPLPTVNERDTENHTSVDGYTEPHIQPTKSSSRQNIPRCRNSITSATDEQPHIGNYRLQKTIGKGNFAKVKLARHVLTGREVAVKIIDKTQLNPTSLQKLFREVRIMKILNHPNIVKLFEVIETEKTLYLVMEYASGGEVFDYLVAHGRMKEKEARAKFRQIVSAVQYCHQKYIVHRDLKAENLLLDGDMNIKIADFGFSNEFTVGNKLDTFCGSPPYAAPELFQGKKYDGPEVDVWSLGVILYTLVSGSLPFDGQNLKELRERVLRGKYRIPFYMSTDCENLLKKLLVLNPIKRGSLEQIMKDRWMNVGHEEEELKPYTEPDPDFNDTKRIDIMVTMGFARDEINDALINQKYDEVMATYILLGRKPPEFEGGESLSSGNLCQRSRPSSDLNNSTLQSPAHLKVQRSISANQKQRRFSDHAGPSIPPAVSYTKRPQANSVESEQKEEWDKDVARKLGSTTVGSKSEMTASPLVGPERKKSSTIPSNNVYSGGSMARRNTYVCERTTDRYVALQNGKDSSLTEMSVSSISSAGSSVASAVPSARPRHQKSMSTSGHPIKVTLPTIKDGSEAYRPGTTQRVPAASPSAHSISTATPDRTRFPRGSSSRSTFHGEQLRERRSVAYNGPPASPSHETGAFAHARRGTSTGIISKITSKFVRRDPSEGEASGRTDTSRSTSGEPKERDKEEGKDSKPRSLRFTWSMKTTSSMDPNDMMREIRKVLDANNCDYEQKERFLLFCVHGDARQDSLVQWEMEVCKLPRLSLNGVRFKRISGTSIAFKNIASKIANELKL
Chain of MAP/microtubule affinity-regulating kinase 3 (Homo sapiens) (P27448 whole entry, looked up): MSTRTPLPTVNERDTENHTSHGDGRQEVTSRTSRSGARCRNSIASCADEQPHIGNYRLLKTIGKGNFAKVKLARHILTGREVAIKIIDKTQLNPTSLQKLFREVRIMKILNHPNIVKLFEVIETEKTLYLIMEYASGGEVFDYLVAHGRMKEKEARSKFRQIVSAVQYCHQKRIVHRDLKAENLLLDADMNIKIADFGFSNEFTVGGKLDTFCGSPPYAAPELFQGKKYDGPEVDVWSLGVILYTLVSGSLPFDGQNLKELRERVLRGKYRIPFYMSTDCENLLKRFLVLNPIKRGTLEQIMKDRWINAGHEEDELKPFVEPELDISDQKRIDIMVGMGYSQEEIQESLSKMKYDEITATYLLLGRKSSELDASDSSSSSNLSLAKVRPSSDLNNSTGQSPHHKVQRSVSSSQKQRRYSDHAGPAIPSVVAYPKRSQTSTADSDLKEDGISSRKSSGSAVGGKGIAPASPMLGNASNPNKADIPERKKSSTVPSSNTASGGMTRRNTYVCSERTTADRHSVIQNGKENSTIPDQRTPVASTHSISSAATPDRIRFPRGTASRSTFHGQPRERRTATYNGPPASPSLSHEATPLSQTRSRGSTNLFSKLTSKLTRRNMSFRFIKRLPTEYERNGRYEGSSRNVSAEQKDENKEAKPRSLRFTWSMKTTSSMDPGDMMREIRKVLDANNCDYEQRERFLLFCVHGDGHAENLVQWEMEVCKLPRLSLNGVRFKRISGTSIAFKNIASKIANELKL

For the compound `CCn1c(-c2nonc2N)nc2cncc(C(=O)N3CCNCC3)c21`, the inhibition was determined as 8.15% in experiment [1]; 0.84% in experiment [2]; 1.96% in [3]; 2.84% in [4]; 5.04% in experiment [5]; 6.65% in [6]. In addition, the inhibition in experiment [7] was found to be 10.7%; in [8], 2.63%; in experiment [9], 3.48%; in [10], 5.76%.

On to `Cn1cc(C=C2C(=O)Nc3cccnc32)c2ccccc21`, for which the inhibition in experiment [1] came out at 7.28%; in [2], 0.87%; in experiment [3] it was 3.71%; in [4], 0.71%; in experiment [5], 1.83%; in [6], 2.19%. Also, the inhibition in experiment [7] came out at 5.11%; in experiment [8], 3.55%; in experiment [9] it was 9.52%; in experiment [10], 4.73%.

On to `COc1cccc(-n2ncc3c(N/N=C/c4cccc(F)c4)ncnc32)c1`, for which the inhibition in [1] was -1.39%; in experiment [2], -4.3%; in experiment [3], 1.59%; in [4], -0.12%; in [5] it was 0.02%; in experiment [6], 1.02%. Also, the inhibition in [7] is 0.04%; in experiment [8], 2.19%; in experiment [9] it was 6.35%; in experiment [10], 0.17%.

As to `[O-][S+]1CCN(Cc2ccc(-c3ccc4ncnc(Nc5ccc(OCc6ccccc6)c(F)c5)c4c3)o2)CC1`, the inhibition amounted to 3.11% in experiment [1]; 1.91% in [2]; 3.92% in experiment [3]; 0.41% in [4]; 0.42% in [5]; 0.85% in experiment [6]. In addition, the inhibition stood at 3.94% in experiment [7], 1.63% in experiment [8], 2.55% in [9] and 2.88% in experiment [10].

In the case of `CCn1c(-c2nonc2N)nc2ccncc21`, the inhibition is 2.7% in [1]; -2.35% in experiment [2]; -1.48% in [3]; -0.18% in experiment [4]; 0.49% in experiment [5]; 0.85% in [6]. Besides, the inhibition in experiment [7] is 1.7%; in experiment [8] it was 0.76%; in experiment [9], -0.05%; in [10] it was 0.13%.

`Nc1nc(-c2ccccn2)c(-c2ccc3ncccc3n2)s1`: the inhibition is 3.99% in [1]; 0.14% in [2]; -0.77% in [3]; 2.05% in [4]; 2.02% in experiment [5]; 1.5% in experiment [6]. Also, the inhibition in experiment [7] came to 3.66%; in experiment [8] it was 3.28%; in experiment [9], 6.18%; in experiment [10] it was 2.5%.

Turning to `CN(C)c1cc2c(Nc3ccc4nc(Cc5ccccc5)[nH]c4c3)ncnc2cn1`, the inhibition in [1] was found to be 7.51%; in experiment [2], 1.19%; in experiment [3] it was 1.22%; in experiment [4] it was 2.01%; in [5], 2.85%; in experiment [6] it was 4.79%. For the same compound, the inhibition in experiment [7] is 4.13%; in experiment [8], 3.62%; in experiment [9], 5.59%; in experiment [10], 3.84%.

In the case of `COc1ccc(COc2ccc(Cc3cnc(N)nc3N)cc2OC)cc1`, the inhibition is 9.42% in [1]; 0.28% in experiment [2]; 8.82% in experiment [3]; 2.95% in [4]; 3.22% in [5]; 6.15% in experiment [6]. The inhibition in experiment [7] is 7.43%; in experiment [8] it was 2.6%; in experiment [9], 0.09%; in [10] it was 4.54%.

For `CCN1CCC(CC(=O)Nc2n[nH]c3nc(-c4cccs4)c(Br)cc23)CC1`, the inhibition was 1.46% in experiment [1]; 0.63% in [2]; 0.11% in experiment [3]; -2.22% in experiment [4]; -2.04% in experiment [5]; -2.21% in experiment [6]. Further, the inhibition was -2.44% in [7], -2.56% in experiment [8], -1.05% in experiment [9] and 1% in [10].

Consider `O=C1NC(=O)C(c2ccccc2Cl)=C1Nc1cccc(O)c1`, for which the inhibition in experiment [1] was 3.55%; in experiment [2], -0.07%; in experiment [3], 1.16%; in experiment [4] it was 1.27%; in [5] it was 1.05%; in experiment [6], 1.45%. Besides, the inhibition came out at 1.77% in experiment [7], 1.97% in experiment [8], 8.19% in experiment [9] and 1.72% in experiment [10].

As to `O=C1NC(=O)C(c2ccc(Cl)cc2)=C1Nc1ccc(Cl)c(C(=O)O)c1`, the inhibition in experiment [1] was -1.43%; in [2], -1.2%; in experiment [3] it was -0.41%; in experiment [4], -1.23%; in [5] it was -1.83%; in experiment [6], -0.48%. Besides, the inhibition in experiment [7] is -1%; in experiment [8] it was -0.68%; in experiment [9], -0.26%; in experiment [10], -0.12%.

For the compound `CC1=C(C(=O)Nc2ccc3[nH]ncc3c2)C(c2ccc3ccccc3c2)CC(=O)N1` (stereo unspecified), the inhibition in [1] was 0.51%; in experiment [2] it was 0.76%; in [3] it was -1.57%; in experiment [4] it was 0.66%; in experiment [5], 0.45%; in [6] it was 0.74%. The inhibition in experiment [7] turned out to be 2.13%; in experiment [8] it was 1.86%; in experiment [9], 3.48%; in experiment [10], 0.58%.

As to `COc1cc2ncn(-c3cc(O[C@H](C)c4ccccc4Cl)c(C(N)=O)s3)c2cc1OC`, the inhibition in experiment [1] was -9.77%; in experiment [2], 0.64%; in experiment [3], 1.35%; in [4] it was -0.8%; in experiment [5], -0.71%; in experiment [6], -2.77%. The inhibition in experiment [7] was -0.41%; in experiment [8], 5.95%; in [9], 31.9%; in experiment [10], 3.47%.

For `COc1ccccc1Nc1ncc(-c2ccccc2)o1`, the inhibition in experiment [1] is -4.43%; in experiment [2], 2.18%; in experiment [3] it was 0.52%; in experiment [4] it was -0.33%; in [5] it was -1.84%; in [6], 0.93%. The inhibition in experiment [7] amounted to 1.35%; in experiment [8], 2.73%; in [9], 5.68%; in experiment [10], 4.5%.

As to `O=C1Nc2ccc(C(=O)c3ccco3)cc2C1=Cc1cc(Cl)c(O)c(Cl)c1`, the inhibition in [2] was found to be 1%; in [3], 6.57%; in [4], 1.24%; in experiment [5], 0.24%; in [6], 3.31%; in [7] it was 2.14%. The inhibition in [8] stood at 3.54%; in [9], 14.2%; in experiment [10] it was 4.74%.

Take `COc1cc2c(cc1Nc1nc(N3CCc4ccccc43)c3cc[nH]c3n1)N(C(=O)CN(C)C)CC2`: the inhibition is 5.32% in [1]; -0.1% in [2]; -1.1% in [3]; 1.24% in [4]; 1.57% in [5]; 1.99% in [6]. In addition, the inhibition in [7] is 0.18%; in [8], 1.84%; in experiment [9], 3.15%; in experiment [10], 4.35%.

With `COc1ccc(-c2nn3ncccc3c2-c2ccnc(Nc3ccc(Cl)c(C(F)(F)F)c3)n2)cc1`, the inhibition came out at 2.18% in [1]; 1.74% in [2]; 1.23% in experiment [4]; 0.64% in [5]; 4.41% in experiment [6]; 17.4% in experiment [7]. Also, the inhibition in experiment [8] was 2.21%; in [9], 2.97%; in [10], -0.96%.

With `CCn1c(-c2nonc2N)nc2c(C#CC(C)(C)O)nc(CN3CCCC3)cc21`, the inhibition is -0.31% in [1]; 6.66% in [2]; -1.42% in [3]; -0.49% in [4]; -0.42% in experiment [5]; -1.48% in [6]. Moreover, the inhibition was -0.59% in [7], 4.99% in [8], 12% in experiment [9] and 4.42% in experiment [10].

With `CCn1c(-c2nonc2N)nc2c(C#CC(C)(C)O)nc(OC[C@@H](N)c3ccccc3)cc21`, the inhibition in experiment [1] is -7.69%; in experiment [3], 1.63%; in [4], -3.81%; in [5], -3.91%; in experiment [6], -6.12%; in experiment [7], -7.91%. Besides, the inhibition in experiment [8] came to 0.67%; in [9] it was 19.9%; in experiment [10], 3.1%.

With `COc1cc2ncn(-c3cc(OCc4ccccc4Cl)c(C(N)=O)s3)c2cc1OC`, the inhibition was -1.31% in experiment [2]; 4.65% in experiment [3]; -2.81% in experiment [4]; -3.53% in experiment [5]; -5.38% in experiment [6]; -2.78% in experiment [7]. For the same compound, the inhibition came to 2.4% in experiment [8], 9.28% in experiment [9] and 1.85% in experiment [10].
